# Inconclusive results are not listed. Entries that show only a call come without a potency. Unmarked numbers belong to inactive results. Calls of active or inactive are those of the source. Unless noted, calls follow the shape of the full dose curve.
# Assay: qHTS assay to identify small molecule agonists of the hypoxia (HIF-1) signaling pathway - cell viability counter screen (AID 1224844); also: nearly all actives have a fitted effect of over 50% in size; also: potency is read from the fitted curve at half-maximal effect
# Conditions: HRE-bla ME-180 viability, CellTiter-Glo luminescence, 17 h; series mostly up to 76.8 µM; activity change, negative = cytotoxicity: at the top concentration
# Summary of the method: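 Cytotoxicity measured by CellTiter-Glo ATP luminescence in the wells also read for beta-lactamase signal. Cells were HRE-bla ME-180 (2,000/well, 0.5% dialyzed FBS), exposed to compounds for 17 h at 37C.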
Compound,Potency,"activity change, negative = cytotoxicity"
Cc1ccc(C)c(S(=O)(=O)O)c1,inactive,–
C=C(C)CC(C)(C)C,inactive,–
CN1Cc2c(N)cccc2C(c2ccccc2)C1 (stereo unspecified),inactive,–
CCOC(=O)CC(=O)OCC,inactive,–
O=c1c(O)c(-c2ccc(O)c(O)c2)oc2cc(O)cc(O)c12,inactive,–
Nc1cccc(N)n1,inactive,–
Nc1nc(N)c2nc(-c3ccccc3)c(N)nc2n1,inactive,–
OCC(O)CS (stereo unspecified),inactive,–
CC(=O)c1nccs1,inactive,–
Cc1ncc(CO)c(CO)c1O,inactive,–
C[Si](C)(C)N[Si](C)(C)C,inactive,–
CC/C=C(\C(=O)N[C@@H]1C(=O)N2C(C(=O)OCOC(=O)C(C)(C)C)=C(COC(N)=O)CS[C@H]12)c1csc(N)n1,inactive,–
CCOC(=O)c1ccc(O)cc1,inactive,–
Cc1nnc(NS(=O)(=O)c2ccc(N)cc2)s1,inactive,–
O=C(NCC1CCCCN1)c1cc(OCC(F)(F)F)ccc1OCC(F)(F)F (stereo unspecified),inactive,–
CC/C(C)=N/O,inactive,–
CC(=O)OC/C=C(\C)CCC=C(C)C,inactive,–
O=c1n(CCCN2CCN(c3cccc(Cl)c3)CC2)nc2ccccn12,inactive,–
Clc1cccc(Cl)c1NC1=NCCN1,–,4.18% [at 35.3 µM]

Compound,Potency,"activity change, negative = cytotoxicity"
N[C@@H](Cc1cc(I)c(Oc2ccc(O)c(I)c2)c(I)c1)C(=O)O,–,-3.04%
OC1CCCCC1,inactive,–
CCCCCCCCC(=O)O,inactive,–
CC(O)CNCC(C)O (stereo unspecified),inactive,–
c1cnc2c(c1)ccc1cccnc12,–,-25.7%
CC(C)(C)NC[C@H](O)COc1nsnc1N1CCOCC1,inactive,–
CC(C)=CCC/C(C)=C/C=O,inactive,–
CCN(CC)CCNC(=O)c1ccc(N)cc1,inactive,–
O=C(O)C1=NN(c2ccc(S(=O)(=O)O)cc2)C(=O)C1,inactive,–
CCn1cc(C(=O)O)c(=O)c2cc3c(cc21)OCO3,inactive,–
COc1ccc(N)c(OC)c1,–,-1.46%
CCCCC(=O)O,–,-6.67%
O=C1C(N(CO)C(=O)NCO)N(CO)C(=O)N1CO (stereo unspecified),inactive,–
CC(CN1c2ccccc2Sc2ccccc21)N(C)C (stereo unspecified),39.3 µM (active),–
Cc1ccccc1C=O,inactive,–
C=C(CC(=O)O)C(=O)O,inactive,–
CC[N+](CC)(CC(=O)Nc1c(C)cccc1C)Cc1ccccc1,inactive,–
NC(=O)c1ncn([C@@H]2O[C@H](CO)[C@@H](O)[C@H]2O)n1,18.3 µM (active),–

# Assay: qHTS assay to identify small molecule agonists of H2AX (AID 1224845; active = well fitted activation curve with a large enough effect in the signal ratio in the repeat runs, not every such curve was filed as active; the % refers to the signal ratio; also: potency is read from the fitted curve at half-maximal effect)
# Conditions: CHO-K1 phospho-H2AX Ser139 HTRF, 3 h; series mostly up to 154 µM; activation (H2AX phosphorylation): at the top concentration
# Summary of the method: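 Wild-type CHO-K1 cells plated overnight, then exposed 3 hr at 37C to compounds at 15 concentrations (0.76% DMSO). Lysed, then HTRF anti-pH2AX(S139)-cryptate/anti-H2AX-d2 detection after 24 hr at room temperature; emissions 665 and 620 nm.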
Compound,Potency,activation (H2AX phosphorylation)
Cc1ccc(C)c(S(=O)(=O)O)c1,inactive,–
C=C(C)CC(C)(C)C,inactive,–
CN1Cc2c(N)cccc2C(c2ccccc2)C1 (stereo unspecified),inactive,–
CCOC(=O)CC(=O)OCC,inactive,–
OCC(O)CS (stereo unspecified),inactive,–
CC(=O)c1nccs1,inactive,–
Cc1ncc(CO)c(CO)c1O,inactive,–
C[Si](C)(C)N[Si](C)(C)C,inactive,–
CC/C=C(\C(=O)N[C@@H]1C(=O)N2C(C(=O)OCOC(=O)C(C)(C)C)=C(COC(N)=O)CS[C@H]12)c1csc(N)n1,inactive,–
CCOC(=O)c1ccc(O)cc1,inactive,–
Cc1nnc(NS(=O)(=O)c2ccc(N)cc2)s1,inactive,–
O=C(NCC1CCCCN1)c1cc(OCC(F)(F)F)ccc1OCC(F)(F)F (stereo unspecified),inactive,–
CC/C(C)=N/O,inactive,–
CC(=O)OC/C=C(\C)CCC=C(C)C,inactive,–
O=c1n(CCCN2CCN(c3cccc(Cl)c3)CC2)nc2ccccn12,inactive,–
Clc1cccc(Cl)c1NC1=NCCN1,inactive,–

Compound,Potency,activation (H2AX phosphorylation)
OC1CCCCC1,inactive,–
CCCCCCCCC(=O)O,inactive,–
CC(O)CNCC(C)O (stereo unspecified),–,0.466%
c1cnc2c(c1)ccc1cccnc12,6.35 µM (active),–
CC(C)(C)NC[C@H](O)COc1nsnc1N1CCOCC1,inactive,–
CC(C)=CCC/C(C)=C/C=O,inactive,–
CCN(CC)CCNC(=O)c1ccc(N)cc1,inactive,–
CCn1cc(C(=O)O)c(=O)c2cc3c(cc21)OCO3,inactive,–
CCCCC(=O)O,inactive,–
O=C1C(N(CO)C(=O)NCO)N(CO)C(=O)N1CO (stereo unspecified),inactive,–
CC(CN1c2ccccc2Sc2ccccc21)N(C)C (stereo unspecified),–,0.724% [at 70.9 µM]
Cc1ccccc1C=O,inactive,–
C=C(CC(=O)O)C(=O)O,inactive,–
CC[N+](CC)(CC(=O)Nc1c(C)cccc1C)Cc1ccccc1,inactive,–
NC(=O)c1ncn([C@@H]2O[C@H](CO)[C@@H](O)[C@H]2O)n1,53.2 µM (active),–

# Assay: qHTS assay to identify small molecule agonists of the hypoxia (HIF-1) signaling pathway (AID 1224846; active = well fitted activation curve with a large enough effect in the signal ratio in the repeat runs, not every such curve was filed as active; the % refers to the signal ratio)
# Conditions: HRE-bla ME-180 cells, beta-lactamase ratio, 17 h; series mostly up to 76.8 µM; activation: at the top concentration
# Summary of the method: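 Compounds added to ME-180 cells carrying hypoxia-response-element beta-lactamase reporter (0.5% dialyzed FBS, 5 h preplating), 17 h at 37C; agonist activity detected by CCF4-AM B/G FRET read-out.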
row,Compound,outcome
1,Cc1ccc(C)c(S(=O)(=O)O)c1,inactive
2,C=C(C)CC(C)(C)C,inactive
3,CCOC(=O)CC(=O)OCC,inactive
4,Nc1cccc(N)n1,inactive
5,OCC(O)CS (stereo unspecified),inactive
6,CC(=O)c1nccs1,inactive
7,C[Si](C)(C)N[Si](C)(C)C,inactive
8,CC/C=C(\C(=O)N[C@@H]1C(=O)N2C(C(=O)OCOC(=O)C(C)(C)C)=C(COC(N)=O)CS[C@H]12)c1csc(N)n1,inactive
9,CCOC(=O)c1ccc(O)cc1,inactive
10,CC/C(C)=N/O,inactive
11,CC(=O)OC/C=C(\C)CCC=C(C)C,inactive
12,N[C@@H](Cc1cc(I)c(Oc2ccc(O)c(I)c2)c(I)c1)C(=O)O,inactive
13,OC1CCCCC1,inactive
14,CCCCCCCCC(=O)O,inactive
15,CC(O)CNCC(C)O (stereo unspecified),inactive
16,CC(C)=CCC/C(C)=C/C=O,inactive
17,O=C(O)C1=NN(c2ccc(S(=O)(=O)O)cc2)C(=O)C1,inactive
18,COc1ccc(N)c(OC)c1,inactive
19,CCCCC(=O)O,inactive
20,O=C(c1ccccc1)c1ccc(O)c(O)c1O,inactive
21,O=C1C(N(CO)C(=O)NCO)N(CO)C(=O)N1CO (stereo unspecified),inactive
22,Cc1ccccc1C=O,inactive
23,CC[N+](CC)(CC(=O)Nc1c(C)cccc1C)Cc1ccccc1,inactive

# Reference: PubChem BioAssay (Tox21)
